This is an account of results in PubChem BioAssay AID743325 (National Center for Advancing Translational Sciences (NCATS), 2014).

SMILES strings stand for the structures. The source made the active and inactive calls. Calls follow the shape of the full dose curve. Numbered stars: 1 amine (or outer) side, 2 acyl side, 3 side chain; on linkers, the order of the positions; unused ones are H or OH. Bridge positions count the residues as written; N and C are the ends. Square brackets hold non-standard residues; d marks the D form. Peptide text beside a SMILES is read from it. I, II: the chains in the order shown. Actinocin(9to1) = Cc1c2oc3c(C)ccc(C(=O)[*:1])c3nc-2c(C(=O)[*:2])c(N)c1=O; NMeV = CN[CH](C(=O)O)C(C)C; Sar = CNCC(=O)O

This test in a line: qHTS profiling of Chloroquine Analogs as inhibitors of Plasmodium falciparum (3D7) proliferation. Conditions: activity change, negative = inhibition: at 28.7 µM (top of the series) unless noted. The text has this: Plasmodium falciparum is a virulent malarial parasite that kills 1-2 million people worldwide each year. Transmitted by mosquitoes, the sporozoite form of the parasite enters the blood stream to infect hepatocytes, where they become merozoites that infect red blood cells (erythrocytes). Within erythrocytes, merozoites begin a […] cycle of growth and division, after which the parasite is released to infect new red blood cells. Gametocytes, which form within erythrocytes as well, circulate in the bloodstream and are ingested by the mosquito, thereby completing the life cycle. To profile malarial isolates for differential chemical responses and to identify inhibitors of malarial growth, an assay that measures P. falciparum growth and replication within erythrocytes was employed. This assay uses a DNA binding fluorescent dye (SYBR Green) to detect parasite DNA following cell lysis. Because mature erythrocytes lack DNA, only Plasmodium-derived DNA is detected.
The SYBR Green viability assay was adapted from a method described previously (Plouffe et al., 2008). For screening 3 ul culture medium was dispensed into 1536 well black clear bottom plates (Aurora Biotechnologies) using a Multidrop Combi (Thermo Fisher Scientific Inc.), 23 nL compounds in DMSO were added by a pin tool (Kalypsys), and 5 ul of erythrocytes infected with P. falciparum (0.3% parasitemia, 2.5% hematocrit final concentration) were added. The plates were incubated at 37 C in a humidified incubator in 5% CO2 for 72 h, and 2 ul lysis buffer (20 mM Tris HCl, 10 mM EDTA, 0.16% saponin, 1.6% triton X, 10X SYBR Green I supplied as 10,000X […] by Invitrogen) was added to each well. The plates were mixed for 25 sec with gentle shaking and incubated overnight at room temperature in the dark. The following morning, fluorescence intensity at 485(14) nm excitation and 535(25) nm emission wavelengths was measured on an EnVision (Perkin Elmer) plate reader. Plate reads were normalized relative to the control inhibitor (0.29 uM artemisinin) and vehicle (DMSO) wells present on each plate and then corrected by an algorithm using vehicle-only control plates at the beginning and end of the compound plate stack.
On to `C#C[C@]1(O)CC[C@@H]2[C@H]3CCC4=CC(=O)CC[C@H]4[C@H]3C(=C)C[C@@]21CC`, for which the “activity change, negative = inhibition” value was 177% (inactive).

Take `CC(=O)O[C@@]12CO[C@@H]1C[C@H](O)[C@@]1(C)C(=O)[C@H](O)C3=C(C)[C@@H](OC(=O)[C@H](O)[C@@H](NC(=O)OC(C)(C)C)c4ccccc4)C[C@@](O)([C@@H](OC(=O)c4ccccc4)[C@H]21)C3(C)C`: the “activity change, negative = inhibition” value was 177% (inactive).

With `COc1ncnc(NS(=O)(=O)c2ccc(N)cc2)c1OC`, the Potency was 1.5 µM (active).

Take `C[N+]1(C)CCC(=C(c2ccccc2)c2ccccc2)CC1`: the activity change, negative = inhibition is -94.2% [at 14.2 µM].

On to `COc1cccc(CCc2ccccc2OCC(CN(C)C)OC(=O)CCC(=O)O)c1` (configuration not stated), for which the Potency was 2.98 µM (active).

Regarding `CC(C)(C)c1cc(O)c(CN)c(C(C)(C)C)c1`, the Potency is 0.168 µM (active).

For the molecule `O=C(O)c1cn(C2CC2)c2cc(N3CCNCC3)c(F)cc2c1=O`, the “activity change, negative = inhibition” value was -11.8% (inactive).

In the case of `Cc1nc2c(C#N)cccc2n1-c1ccc(C(=O)NC2CC2)s1`, the activity change, negative = inhibition was -100%.

As to `CN(C)CC/C=C1\c2ccccc2COc2ccccc21`, the Potency was 2.02 µM (active).

For `Cc1cccc(C)c1OCC(N)C(C)C` (configuration not stated), the activity change, negative = inhibition was -97.7%.

Take `CCc1nc(N)nc(N)c1-c1ccc(Cl)cc1`: the activity change, negative = inhibition is -98.9%.

On to `C[C@H]1Cc2c([nH]c3cc(Cl)c(F)cc23)[C@@]2(N1)C(=O)Nc1ccc(Cl)cc12`, for which the activity change, negative = inhibition is -101%.

On to `CCN(CC)CCOCCOC(=O)C(CC)(CC)c1ccccc1`, for which the “activity change, negative = inhibition” value was 31.7% (inactive).

On to `COc1cc2c(Nc3ccc(NC(=O)c4ccccc4)cc3)ncnc2cc1OCCCN1CCOCC1`, for which the activity change, negative = inhibition is -100%.

Turning to `O=C(C[C@@H]1NCCC[C@@H]1O)Cn1cnc2ccccc2c1=O`, the Potency was 0.0027 µM (active).

`C[C@H](N)CN1CCc2ccc(Br)cc21`: the Potency was 1.68 µM (active).

`C[C@@H]1Cc2c([nH]c3cc(Cl)c(F)cc23)[C@]2(N1)C(=O)Nc1ccc(Cl)cc12`: the activity change, negative = inhibition is -101%.

Turning to `COc1cc(C=CC(=O)CC(=O)C=Cc2ccc(O)c(OC)c2)ccc1O`, the Potency is 8.41 µM (active).

In the case of `CN1C[C@H](C(=O)N[C@]2(C)O[C@@]3(O)[C@@H]4CCCN4C(=O)[C@H](Cc4ccccc4)N3C2=O)C[C@@H]2c3cccc4[nH]cc(c34)C[C@H]21`, the Potency was 0.53 µM (active).

With `Cc1oncc1C(=O)Nc1ccc(C(F)(F)F)cc1`, the “activity change, negative = inhibition” value is 171% (inactive).

Take `CN(C)c1ccc2nc3ccc(=[N+](C)C)cc-3sc2c1`: the Potency was 0.0043 µM (active).

For the molecule `CCc1ccc(OCc2ccccc2C(=O)Nc2ccc3nc(C)cc(N)c3c2)cc1`, the activity change, negative = inhibition was -101%.

Turning to `CCN(CC)CCOc1ccc2c(=O)c3ccc(Cl)cc3n(CCN(CC)CC)c2c1`, the activity change, negative = inhibition is -101%.

For `COc1cc(NC(C)CCCN)c2ncccc2c1` (configuration not stated), the Potency is 0.902 µM (active).

Consider `Cc1cccc(C)c1OCC(=O)N[C@@H](Cc1ccccc1)[C@@H](O)C[C@H](Cc1ccccc1)NC(=O)[C@H](C(C)C)N1CCCNC1=O`, for which the activity change, negative = inhibition was -99.8%.

Consider `COc1ccc(CCN(C)CCCC(C#N)(c2ccc(OC)c(OC)c2)C(C)C)cc1OC` (configuration not stated), for which the “activity change, negative = inhibition” value was -55% (inactive).

As to `COC(=O)C1C2CC3c4[nH]c5cc(OC)ccc5c4CCN3CC2CC(OC(=O)c2cc(OC)c(OC)c(OC)c2)C1OC` (configuration not stated), the activity change, negative = inhibition is -101% [at 57.5 µM].

For the molecule `CNC(=O)c1cc(Oc2ccc(NC(=O)Nc3ccc(Cl)c(C(F)(F)F)c3)cc2)ccn1`, the activity change, negative = inhibition is -100%.

Turning to `Cc1c2oc3c(C)ccc(C(=O)NC4C(=O)NC(C(C)C)C(=O)N5CCCC5C(=O)N(C)CC(=O)N(C)C(C(C)C)C(=O)OC4C)c3nc-2c(C(=O)NC2C(=O)NC(C(C)C)C(=O)N3CCCC3C(=O)N(C)CC(=O)N(C)C(C(C)C)C(=O)OC2C)c(N)c1=O` (configuration not stated) (I: TVP[Sar][NMeV] / II: TVP[Sar][NMeV]; ester I:1-I:C, II:1-II:C; linker I:N-II:N via Actinocin(9to1); configuration not given here), the Potency is 0.0021 µM (active).

Take `Oc1cc(Cl)ccc1Oc1ccc(Cl)cc1Cl`: the Potency is 1.88 µM (active).

For the molecule `NC(=NCc1ccccc1)NC(=O)c1nc(Cl)c(N)nc1N`, the activity change, negative = inhibition was -99.4%.

In the case of `O[C@H](c1cc(C(F)(F)F)nc2c(C(F)(F)F)cccc12)[C@H]1CCCCN1`, the “activity change, negative = inhibition” value was 193% [at 14.2 µM] (inactive).

For the molecule `CCOc1ccccc1O[C@H](c1ccccc1)[C@H]1CNCCO1`, the “activity change, negative = inhibition” value was 192% (inactive).

As to `OB1OCc2cc(F)ccc21`, the “activity change, negative = inhibition” value is 198% (inactive).

Consider `CCCCCCCCCCOc1cc2c(=O)c(C(=O)OCC)c[nH]c2cc1OCC`, for which the “activity change, negative = inhibition” value is 208% (inactive).

As for `C[C@H]1c2cccc(O)c2C(O)=C2C(=O)[C@]3(O)C(O)=C(C(N)=O)C(=O)[C@@H](N(C)C)[C@@H]3[C@@H](O)[C@@H]21`, the Potency was 8.41 µM (active).

For `CSc1cccc(NC(=O)CC[C@H]2O[C@@H]3O[C@]4(C)CC[C@H]5[C@H](C)CC[C@@H]([C@@H]2C)[C@@]35OO4)c1`, the Potency was 0.0211 µM (active).
